Screen size: about 60,000 compounds; about 370 (0.62%) were called active. Many of the other results were omitted from the sample, so actives are more common in it than they were. Unmarked numbers belong to inactive results. Cut-off read from the data, not from the text of the source: active = inhibition above about 17%; inactive = the rest.

Mitogen-activated protein kinase 10 (Homo sapiens), sequence (P53779 whole entry, looked up): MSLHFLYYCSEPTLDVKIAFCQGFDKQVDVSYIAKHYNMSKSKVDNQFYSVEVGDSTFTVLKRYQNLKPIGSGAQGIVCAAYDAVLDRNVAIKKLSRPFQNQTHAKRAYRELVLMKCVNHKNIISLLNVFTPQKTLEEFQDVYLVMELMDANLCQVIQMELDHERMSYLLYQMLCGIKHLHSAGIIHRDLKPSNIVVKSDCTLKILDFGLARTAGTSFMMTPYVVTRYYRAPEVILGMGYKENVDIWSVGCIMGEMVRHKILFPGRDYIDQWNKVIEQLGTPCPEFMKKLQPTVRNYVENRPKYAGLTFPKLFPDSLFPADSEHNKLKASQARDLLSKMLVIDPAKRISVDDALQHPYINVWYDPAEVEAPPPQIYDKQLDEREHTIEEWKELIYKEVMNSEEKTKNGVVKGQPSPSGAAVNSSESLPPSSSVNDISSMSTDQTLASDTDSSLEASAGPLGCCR

This assay concerns the target Mitogen-activated protein kinase 10 (Homo sapiens) (UniProt P53779). In words: inhibition of human JNK3 enzyme – biochemical, purified enzyme, primary screen (AID 746).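 Note: 0% = DMSO and 100% = reference inhibitor.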 The conditions noted are these: purified JNK3 kinase activity, HTS; at 8 µM; hits give high values.
On to `Cc1cccc(NC(=O)CSC(N)=O)c1C`, for which the inhibition (usually the drop in the measured response relative to a control, in per cent) was -3.12%.

In the case of `CCN(CC)S(=O)(=O)c1cccc(C(=O)NCC(=O)OCC(=O)NCc2ccccc2)c1`, the inhibition is -1.17%.

Turning to `O=S(N1CCCCCC1)C12CC3CC(CC(C3)C1)C2` (centres undefined), the inhibition was 8.25%.

On to `FC(F)(F)c1cc(-c2ccco2)nc(N2CCOCC2)n1`, for which the inhibition was 2.31%.

As for `O=C(CSC1=NCCS1)Nc1nc(-c2ccccc2)cs1`, the inhibition was 0.48%.

As for `CCCOC(=O)Nc1ccccc1C(N)=O`, the inhibition is -5.47%.

With `O=S(=O)(NCCOc1cccc2cccnc12)c1ccc(F)cc1`, the inhibition was -0.52%.

On to `Nc1nonc1C(=O)NCCc1ccccc1`, for which the inhibition is 2.83%.

As for `O=C1NC2(CCCCC2)N=C1c1ccccc1`, the inhibition was 0.31%.

`COc1ccccc1-c1c(C)nn2c(C)c(C(C)=O)cnc12`: the inhibition is 0.53%.

For `C=CCNc1nnc(SCC(=O)N2CCCCC2)c2ccccc12`, the inhibition was -2.85%.

With `O=C(C1CCN(c2nnc(-n3cccc3)s2)CC1)N1CCc2ccccc2C1`, the inhibition was -2.74%.

With `CSc1nsc(SC)c1NC(=O)OC1CCCCC1`, the inhibition was -12%.

For `COc1ccccc1Cc1nc(-c2ccc(C)cc2)no1`, the inhibition was 4.84%.

`NC(=O)CCCC1=NS(=O)(=O)c2ccccc2N1`: the inhibition is 11.7%.

For the compound `CCCC(=O)NC(C)C(c1cccs1)N1CCN(c2ccccc2)CC1` (centres undefined), the inhibition was 0.41%.

For `O=C(Nc1cc(C(F)(F)F)ccc1Cl)c1cc(C2CC2)on1`, the inhibition is 4.08%.

With `CCC(C)Sc1nnc(-c2c[nH]c3ccccc23)n1CCOC` (centres undefined), the inhibition was -1.71%.

Take `CCOC(=O)c1cc2sccc2n1Cc1ccc(C#N)cc1`: the inhibition is 4.65%.

On to `CCN(c1ccccc1)S(=O)(=O)c1ccc(N)cc1`, for which the inhibition is 2.15%.

Take `CCOC(=O)N1CCN(S(=O)(=O)c2cc3c(cc2C)NC(=O)CO3)CC1`: the inhibition is 1.04%.

Take `COc1ccc(COC(=O)c2n[nH]c3ccccc23)cc1F`: the inhibition was 54.8% (active).

For the compound `NC(=O)c1ccccc1NC(=O)c1ccccc1F`, the inhibition was 13.4%.

In the case of `Cn1cnc2c1c(=O)n(Cc1c(Cl)cccc1Cl)c(=O)n2C`, the inhibition was 2.26%.

For `Cc1noc(C)c1S(=O)(=O)N(CC(=O)Nc1ccc2c(c1)OCCO2)c1ccc(C(C)C)cc1`, the inhibition was 0.66%.

`Cc1cccc2cc(C#N)c(N3CCCC3)nc12`: the inhibition is 2.01%.

With `COc1cc(Br)cc(/C=N/c2ncn[nH]2)c1O`, the inhibition was -2.89%.

Regarding `CCN=C1SC(CC(=O)Nc2ccc(C)cc2)C(=O)N1CC` (centres undefined), the inhibition is 0.86%.

As to `Cc1nnc(NC(=O)CSc2nccn2-c2cccc(C)c2C)s1`, the inhibition was -4.27%.

Consider `Cc1cc(C)n(C(=O)c2ccc(C)c(S(=O)(=O)N3CCOCC3)c2)n1`, for which the inhibition was 1.61%.

In the case of `CCOC(=O)c1sc2nc(CSCC(=O)OCc3ccc(C(=O)OC)o3)[nH]c(=O)c2c1C`, the inhibition was 0.98%.

As for `CCOC(=O)c1c(NC(=O)c2cccs2)sc(C)c1C`, the inhibition was 6.19%.

For the compound `O=C(COc1ccccc1)NCCc1nc2ccccc2[nH]1`, the inhibition is 5.21%.

Regarding `Cc1cc2c(=O)n(C)c(SCC(=O)c3cc4ccccc4o3)nc2s1`, the inhibition was -3.37%.

Take `CCOC(=O)CSc1nnc(NC(=O)c2cccc(S(=O)(=O)N3CCCCC3)c2)s1`: the inhibition is -2.01%.

On to `CCCC(=O)N=c1sc2cccc(F)c2n1C`, for which the inhibition is -1.7%.

As for `CCCCOc1ccc(C(=O)NCc2ccco2)cc1`, the inhibition is 0.41%.

As for `CCOc1cc(C(=O)Nc2ncccn2)cc(OCC)c1OCC`, the inhibition is -1.81%.

Regarding `C=C1c2cc(CC)ccc2NC(=O)N1c1ccc(C)cc1`, the inhibition is -1.58%.

As for `COC(=O)c1cc(NC(=O)CN2CCC(C(N)=O)(N3CCCCC3)CC2)cc(C(=O)OC)c1`, the inhibition was -2.8%.

`CC(CN1CCCCC1)OC(=O)c1ccccc1Cl` (centres undefined): the inhibition is 2.81%.

As for `O=C(CSCc1cccs1)N1CCCC1`, the inhibition is 5.67%.

In the case of `CCc1ccccc1NC(=O)c1cccs1`, the inhibition is 6.07%.

On to `CCOc1cc2c(cc1OCC)C(C(=O)O)C(c1ccc(OC)c(O)c1)N(C)C2=O` (centres undefined), for which the inhibition was -0.42%.

Regarding `COc1cccc(-c2nc3n(n2)C(c2ccccc2Cl)C(C(N)=O)=C(C)N3)c1` (centres undefined), the inhibition was 1.25%.

Turning to `Cc1ccccc1NC(=O)c1cnn(-c2ccccc2)c1NC(=O)c1ccco1`, the inhibition is -3.45%.

For `CCN(CC)S(=O)(=O)c1ccc2nc(COC(=O)c3n[nH]c4ccccc34)[nH]c2c1`, the inhibition is 95.8% (active).

With `COc1cccc(OC)c1C(=O)Nc1nnc(C(C)C)s1`, the inhibition is -2.05%.

Consider `Nc1nnc(C2CCCC2)s1`, for which the inhibition is -0.19%.

Take `CC(=O)c1c(C)n([O-])c2ccccc2[n+]1=O`: the inhibition was -1.64%.

For the compound `Cn1c(=O)c2c(nc(SCCNS(=O)(=O)c3ccccc3)n2C)n(C)c1=O`, the inhibition was -3.56%.

For the compound `Oc1c(C(c2cccs2)N2CCN(c3ccc(F)cc3)CC2)sc2ncnn12` (centres undefined), the inhibition was 1.85%.

As for `NC(=O)C1(N2CCCCC2)CCN(C(=O)c2ccc(C#Cc3ccccc3)o2)CC1`, the inhibition was -2.13%.

For the compound `CCOC(=O)N1CCN(C(=O)CSc2ccc(Cl)cc2)CC1`, the inhibition was -3.08%.

Consider `Nc1nnc(SCCN2C(=O)c3ccccc3S2(=O)=O)s1`, for which the inhibition was -1.92%.

Turning to `O=C(CCN1C(=O)c2ccccc2C1=O)Nc1ccncc1`, the inhibition was 0.63%.

Regarding `CC1=C(C(N)=O)C(c2ccc3c(c2)OCO3)n2nc(-c3cccc(C)c3)nc2N1` (centres undefined), the inhibition is 5.86%.

For the compound `O=P(c1cccs1)(c1cccs1)c1cccs1`, the inhibition is -3.85%.

On to `COc1ccc(-c2cc(C(=O)NC(C(=O)O)C(C)C)c(C)o2)cc1OC` (centres undefined), for which the inhibition was 1.2%.

Turning to `COc1ccc(OC)c(C2N(c3ccccn3)C(=O)C3CCCN32)c1` (centres undefined), the inhibition is 1.09%.

Take `Cc1cc(C)n(C(=O)c2ccc(S(=O)(=O)N3CCCC3)cc2)n1`: the inhibition was 5.94%.

Regarding `COc1ccc2c(c1)C=CC1(O2)N(CCO)c2ccccc2C1(C)C` (centres undefined), the inhibition was -1.22%.

In the case of `CCCc1cc(=O)[nH]c(SCC(=O)OCc2ccccc2)n1`, the inhibition is -3.94%.

For `COC(=O)c1cccc(NC(=O)CN2CCC(NC(=O)c3cc(OC)c(OC)c(OC)c3)CC2)c1`, the inhibition was 79.2% (active).

Source of the values: PubChem BioAssay AID746 (The Scripps Research Institute Molecular Screening Center, 2007).
